From PubChem BioAssay
A selection: hits, their analogues and other compounds. The true share with any hit is near 5%.
VACV mCherry inh = inhibitors of vaccinia virus infection (mCherry reporter signal); Vaccinia virus mCherry reporter infection, fluorescence; Potency, µM (titrated, usually from 36.5 µM), without a hit: at the top dose activity change, negative = inhibition, usual class: inhibitors; 0.63% of 310,000 active; calls by dose curve; tested in A549 cells; also: potency is read from the fitted curve at half-maximal effect; nearly all actives have a fitted effect of over 35% in size
LmPK inh = inhibitors of Leishmania mexicana pyruvate kinase; Q27686; purified LmPK, Kinase-Glo ATP luminescence, 1 h; Potency, µM (top dose mostly 57.5 µM), for the others: at the top dose activity change, negative = inhibition, actives largely listed as inhibitors; 0.37% of 290,000 active; also: potency is read from the fitted curve at half-maximal effect
Target sequence (Q27686 whole entry, looked up): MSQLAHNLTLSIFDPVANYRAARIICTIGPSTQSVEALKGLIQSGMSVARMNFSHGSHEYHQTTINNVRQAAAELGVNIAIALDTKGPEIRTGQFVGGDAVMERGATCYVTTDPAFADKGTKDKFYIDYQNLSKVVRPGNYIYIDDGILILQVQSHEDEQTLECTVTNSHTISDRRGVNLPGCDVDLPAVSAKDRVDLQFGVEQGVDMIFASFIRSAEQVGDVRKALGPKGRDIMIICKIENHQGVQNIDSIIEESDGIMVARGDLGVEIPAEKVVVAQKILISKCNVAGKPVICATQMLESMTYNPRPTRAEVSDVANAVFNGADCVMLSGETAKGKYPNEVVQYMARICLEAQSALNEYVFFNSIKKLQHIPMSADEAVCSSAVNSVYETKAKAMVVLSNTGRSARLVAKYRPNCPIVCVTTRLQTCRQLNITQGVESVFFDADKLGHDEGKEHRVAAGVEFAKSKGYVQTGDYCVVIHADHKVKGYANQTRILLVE
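Kinase-Glo luminescence read after 1 h RT reaction of 0.1 nM LmPK with 0.5 mM PEP and 0.1 mM ADP. Activity scaled between uninhibited and enzyme-free controls.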
Tb PYK inh = blocks Trypanosoma brucei pyruvate kinase; Q57TT1; TbPYK enzyme, Kinase-Glo Plus ATP luminescence, 45 min; Potency, µM (highest dose often 76.8 µM), without a hit: at the top dose activity, negative = inhibition, usual class: inhibitors; 0.12% of 410,000 active; AID 624173; also: potency is read from the fitted curve at half-maximal effect; nearly all actives have a fitted effect of over 50% in size
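Luminescent Kinase-Glo Plus end-point after 45 min room-temperature reaction of T. brucei pyruvate kinase started with 130 uM ADP (final). Buffer TEA 50 mM pH 7.2 with KCl, MgCl2, BSA, Tween-20; titration-based qHTS with fitted concentration-effect curves.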
Vaccinia Venus = inhibitors of vaccinia virus (Venus reporter); Vaccinia virus Venus reporter expression, fluorescence; 0.46% of 330,000 active; Potency, µM (titrated, usually from 36.5 µM), inactives show at the top dose activity change, negative = inhibition, most hits filed as inhibitors; AID 720580; calls by dose curve; tested in A549 cells; also: potency is read from the fitted curve at half-maximal effect; nearly all actives have a fitted effect of over 30% in size
HCMV antiviral = inhibitors of human cytomegalovirus; AID 1259415; activity change, negative = inhibition, % at 57.5 µM; 4.5% of 410,000 active; HFF cells, HCMV-luciferase reporter, 72 h; hits give low values; in the data active = activity change below about -60%; inconclusive = no clear call, values can overlap the other calls; inactive = above about -39%
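Compounds were evaluated in HFFs infected with an HCMV luciferase reporter virus (MOI 1 PFU/cell). Luciferase in lysates collected 72 h post infection served as the replication measure.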
Active calls of the source: *; i = inactive; ? = inconclusive; . = no result given; [ ] = dose if it differs, or a comment. Unless noted, calls follow the shape of the dose curve; as a rule, active = well fitted curve in the direction sought with a large enough effect; inconclusive = small, poorly fitted or top-dose-only effect, or another doubt; inactive = no such curve, though single readings can be large; an effect the other way counts as inactive or inconclusive. % is scaled to controls: 0 for no effect and ±100 for the full control effect.

SMILES	VACV mCherry inh	LmPK inh	Tb PYK inh	Vaccinia Venus	HCMV antiviral
C=CCCCCCCCCc1nc(SCC(C)=O)n[nH]1	.	7%	-10%	.	-28
COc1ccc(-n2ccn(CC(=O)NCc3ccc(C)cc3)c(=O)c2=O)cc1OC	-7%	.	-5%	-15%	?
O=c1[nH]c(=S)[nH]c(O)c1N=Nc1ccc(SC(F)F)cc1	-17%	-17%	-20%	-4%	-61*
NC(=O)Cn1cnc2c(nnn2-c2cccc(Cl)c2)c1=O	.	-8%	-3%	.	-33
O=C(CNC(=O)c1cccc(F)c1)N/N=C/c1cc(Br)ccc1OC(=O)/C=C/c1ccco1	.	6%	-1%	.	-101*
COc1ccc(-c2c(C)nn3c(N4CCOCC4)cc(C)nc23)cc1OC	-27%	0%	2%	-21%	11
O=C1c2ccccc2-c2nnc(-c3ccc(O)cc3)cc21	.	8.9µM*	-18%	.	14
COc1cc(/C=N/Nc2ccc(Cl)cc2)ccc1OC(=O)c1cccs1	-10%	0%	-8%	1%	22
Cc1cc(S(=O)(=O)NCCc2ccccc2)c(C)s1	.	1%	-12%	.	-98*
O=C(CSc1c2c(nc3cc(Cl)ccc13)CCCC2)NCCCN1CCOCC1	-5%	-3%[11.5 µM]	3%	-17%	13
Cc1cccn2c(Nc3ccccc3)c(-c3cccs3)nc12	-9%[7.34 µM]	.	-1%	-2%[7.34 µM]	-61*
Fc1ccc(CN2CCN(c3ncnc4scc(-c5ccccc5)c34)CC2)cc1	.	-2%	2%	.	-74*
COc1ccc(S(=O)(=O)N2CCN(C3Cc4ccccc4C3)CC2)cc1	-9%	4%	-1%	-15%	20
O=C1N[C@@H](Cc2ccccc2)COC(=O)[C@@H](Cc2ccc(F)cc2)CC/C=C/C[C@@H]1CC(=O)N(CCO)Cc1ccccc1	10µM*	.	4%	?	0
CCOc1ccccc1N(CC(=O)Nc1ccccc1Br)S(=O)(=O)c1ccccc1	-9%	.	-9%	-21%	-63*
CCOC(=O)C1CCCN(C(=O)/C=C/c2ccc(Cl)cc2)C1 (stereo not given)	.	3%	2%	.	-26
Cc1ccc(NC(=O)/C=C/c2ccc([N+](=O)[O-])s2)c(C)c1	-12%	3%	-11%	108%	-101*
C=CCc1c(C)nc2nc(SCC(=O)Nc3ccc(C)c(C)c3)nn2c1C	-14%[7.34 µM]	.	-5%	-7%[7.34 µM]	-100*
COc1ccc(-c2ccc(SCc3ccccn3)nn2)cc1OC	.	2%	11%	.	73
Nc1ncc(S(=O)(=O)NCc2ccc(F)cc2)cn1	-13%	.	-1%	-4%	-10
CN(C)S(=O)(=O)c1cccc(NC(=S)N/N=C/c2cccc(O)c2)c1	.	3%	4%	.	-15
Cc1ccc(C)c2[nH]c(=O)c(CCNC(=O)c3ccco3)cc12	.	3%[11.5 µM]	-16%	.	-12
Cc1cccc(NCc2ccc(O)c3ncccc23)c1	?	15%	1%	-20%	-84*
O=C(O)C(Oc1ccc2c3c(c(=O)oc2c1)CCC3)c1ccccc1 (stereo not given)	-12%	0%	3%	-10%	-101*
COC(=O)c1cc(OC)c(OC)cc1NC(=O)c1csc(C)c1	-14%	2%	2%	-11%	-67*
SMILES	VACV mCherry inh	LmPK inh	Tb PYK inh	Vaccinia Venus	HCMV antiviral
COc1ccccc1NC(=S)NCC1CCCCC1	.	1%	-17%	.	-66*
O=C(NCCCO)/C(=C/c1ccc(-c2cccc([N+](=O)[O-])c2)o1)NC(=O)c1ccccc1	10%	-2%	0%	1%	-25
CCOC(=O)c1ccc2[nH]cc(C(C)=O)c(=O)c2c1	.	-1%	1%	.	-5
COc1ccc(C2c3c(ncn(CCCO)c3=N)Oc3ccc4ccccc4c32)cc1 (stereo not given)	i	2%	0%	0%	104
CC(C)(C)c1nc2ccc(NS(=O)(=O)c3ccc(F)c(F)c3F)cc2[nH]1	-8%	6%	6%	-13%	-66*
CCN(CC)C1Oc2cc3c(cc2C(c2cccc(OC)c2O)C1C)OCO3 (stereo not given)	?	.	-11%	?	-9
CCOc1ccccc1N(CC(=O)O)S(=O)(=O)c1ccccc1	-12%	3%	-1%	-1%	23
Cc1c(CCCl)c(Cl)n2c(nc3ccccc32)c1C#N	?	.	5%	?	-99*
CC(/C=N/NC(=O)Cn1cnc2ccccc21)=C\c1ccccc1	.	2%	2%	.	-70*
COc1cccc(N2CCN(C(=O)c3ccc(CS(=O)c4ccccc4Cl)o3)CC2)c1 (stereo not given)	.	-9%	10%	.	-96*
CC(C)(C)CN1CCN(Cc2nc(-c3ccc(F)cc3)cs2)CC1CCO (stereo not given)	-12%	0%	-2%	-15%	-64*
CN(CC(=O)Nc1ccccc1Cl)C(=O)c1cccc(S(=O)(=O)N2CCN(Cc3ccccc3)CC2)c1	-26%	.	3%	-28%	-80*
CCOc1ccccc1NC(=S)N1CCN(c2ccc(OC)cc2)CC1	.	1%	6%	.	-3
COc1ccc(CCN2C(=O)CC(Cc3ccc(C)cc3)C2=O)cc1OC (stereo not given)	-1%	0%	-26%	6%	-64*
O=C(Nc1ccc(F)cc1F)Nc1csc2ccccc12	?	3%	-10%	-25%	-18
COc1ccc(CCN2CN(S(=O)(=O)c3ccccc3)c3nc4ccccc4nc32)cc1OC	-2%	3%	-9%	-13%	-66*
CCOC(=O)N1CCC(NC(=O)C2CCN(Cc3nc(-c4ccc(CC)cc4)oc3C)CC2)CC1	i	.	1%	-12%	33
Cc1c(NC(=O)C2CCCO2)cccc1[N+](=O)[O-] (stereo not given)	i	1%	-10%	-8%	-18
CCC(=O)c1ccc(OCC(=O)OCC(=O)NCCCc2ccccc2)cc1	-8%	.	-1%	-6%	-13
O=c1c2sccc2nc(SCc2cc(=O)n3cc(Br)ccc3n2)n1Cc1ccccn1	7%	-1%	1%	-4%	40
Nc1nc2c([N+](=O)[O-])cccc2s1	-2%	6%	8%	-14%	27
Clc1nc(Nc2ccc(N3CCOCC3)cc2)c2ccccc2n1	-17%	1%	-3%	-16%	-72*
S=C1NCN(Cc2cccnc2)CN1Cc1ccccc1	-7%	0%	-8%	-20%	13
O=c1nc(Nc2ccc(OCc3ccccc3)cc2)sc2ncccc12	0.79µM*	-3%	-2%	6%	-88*
O=C1/C(=C\c2cc(Br)cc(Br)c2O)SC(=S)N1Cc1ccccc1	8%	-11%	-23%	56%	.
Cc1ccc(CN2CCSc3ccc(C(=O)N4CCN(c5cc(C)ccc5C)CC4)cc32)cc1	-4%	.	-8%	-19%	-11
CCn1c(-c2csc(C(C)C)c2)n[nH]c1=S	-17%	-24%	-61%	-11%	17
